Screening data (PubChem BioAssay)
CD40 NFkB inh – CD40 pathway inhibition in BL2 cells; AID 1053188; 83,000 tested, 0.94% active; inhibition, % at 10 µM; BL2 NF-kB luciferase reporter, CD40L-induced, 4 h;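 active means mean inhibition of at least 50% with a set share of replicates also reaching that level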
Large screens that a line does not name were inactive; ! = not confirmed by another sample; [ ] = another dose, or the depositor's remark. The entries come from a sample that favours hits as a whole.

CO[C@@H]1CN(C)C(=O)c2ccc(NC(=O)C3CCC3)cc2OC[C@@H](C)N(Cc2cccnc2)C[C@@H]1C	none
O=C1c2ccccc2-c2nc3ccccc3nc21	none
Cc1[nH]c2ccccc2c1C(c1ccncc1)N1CCC(C)CC1 (configuration not stated)	none
Oc1ccc(CN2CCC(Cc3ccccc3)CC2)c2cccnc12	none
COCCNC(=O)c1ccc(Cl)c(Cl)c1	none
O=C(c1cccnc1)N1C[C@H]2[C@@H](c3ccccc31)[C@@H](CO)N2C(=O)Nc1cccc(F)c1	none
Cc1ccccc1S(=O)(=O)N1[C@@H]2CNC[C@H]1C2c1ccc(/C=C/c2ccccc2)cc1 (some centres not stated)	CD40 NFkB inh 51!
CC12CN3CC(C)(CN(C1)C3c1ccc3ccccc3c1O)C2=O (configuration not stated)	none
C[C@H]1CN([C@@H](C)CO)C(=O)c2ccccc2-c2ccccc2CO[C@@H]1CN(C)C(=O)c1ccncc1	none
COCC#Cc1ccc([C@H]2[C@H]3CN(C(=O)C4CCCCC4)CC(=O)N3[C@H]2CO)cc1	none
Cc1[nH]c2ccccc2c1C(c1ccncc1)N1CCN(c2ccccn2)CC1 (configuration not stated)	none
CC1(C)CC(C(CC(=O)O)c2ccccc2)CCO1 (configuration not stated)	none
O=C(C1CCOCC1)N1CC(=O)N2[C@H](CO)[C@@H](c3ccc(C#CCc4ccccc4)cc3)[C@H]2C1	none
COC(=O)C[C@H]1C[C@H]2c3cc(NC(=O)Nc4ccccc4)ccc3O[C@H]2[C@H](CO)O1	none
CCC(=O)N1C[C@H]2[C@@H](c3ccccc31)[C@H](CO)N2Cc1ccccc1Cl	none
COc1ccc(CN(CCC(c2ccc(F)cc2)C2CCOC(C)(C)C2)C(=O)c2ccco2)cc1 (configuration not stated)	CD40 NFkB inh 37
O=C(Nc1nnc(C2CCCCC2)s1)C1CC(=O)N(c2ccccc2)C1 (configuration not stated)	none
C[C@H]1CN([C@@H](C)CO)C(=O)c2c(c3ccccc3n2C)-c2ccccc2CO[C@H]1CN(C)Cc1ccc(C(F)(F)F)cc1	none
N#C[C@@H]1[C@@H](c2ccccc2C2=CCCCC2)[C@H](CO)N1C(=O)C1CCOCC1	none
N#CC(C#N)=C(N)/C(C#N)=C/c1cc(O)c(O)c(O)c1	none
O=C(Nc1nc2nc(-c3ccccc3)cc(-c3ccccc3)n2n1)c1ccco1	none
C[C@@H]1CN(C)C(=O)Cc2cc(N(C)C)ccc2O[C@@H]1CN(C)C(=O)OC(C)(C)C	none
C[C@@H]1C/C=C/C[C@H](c2ccc3c(c2)OCO3)NC(=O)[C@@H](C)N(C)C(=O)c2ccccc2O1	none
COc1ccc(-c2ccc3c(c2)[C@H]2[C@H](CCN2C(=O)Cc2ccccc2)[C@H](CO)N3C)cc1	none
CC(C)(C)c1cc(/C=C(\C#N)C(N)=S)cc(C(C)(C)C)c1O	CD40 NFkB inh 56[25 µM]
CS(=O)(=O)N1CCCCN2[C@@H](CO)[C@H](c3ccc(Br)cc3)[C@@H]2C1	none
O=C(Nc1ccc(F)cc1)N1CCCCN2[C@@H](CO)[C@@H](c3ccc(C#Cc4ccccc4)cc3)[C@@H]2C1	CD40 NFkB inh 62.6
COc1ccc2c3c(n(C)c2c1)[C@H](CO)N(C(=O)Nc1ccc(F)cc1)CC31CN(C(=O)Cc2ccncc2)C1	none
N#C[C@H]1[C@@H](c2ccc(C#CC3CC3)cc2)[C@@H](CO)N1C(=O)c1cccc(F)c1	none
COc1ccccc1NC(=O)Nc1ccc2c(c1)OCCO2	none
Cc1cccc(OCC(=O)OC(C)C(=O)Nc2ccc(Cl)cn2)c1 (configuration not stated)	none
O=C(O)C1CCCCN1S(=O)(=O)c1ccc2ccccc2c1 (configuration not stated)	none
Cc1ccc(-c2ccc(C3[C@@H]4CN(S(=O)(=O)c5ccccc5)C[C@H]3N4)cc2)cc1 (some centres not stated)	none
O=C(COc1ccc2c(c1)OCO2)Nc1nnc(Cc2ccccc2)s1	none
C[C@H]1CN([C@@H](C)CO)C(=O)c2ccccc2-c2ccccc2CO[C@@H]1CN(C)Cc1cccnc1	none
COc1ccccc1S(=O)(=O)N1[C@@H]2CNC[C@H]1C2c1ccc(/C=C/c2ccccc2)cc1 (some centres not stated)	none
CC(C)NC(=O)N(C)C[C@@H]1Oc2c(NS(C)(=O)=O)cccc2C(=O)N(C)C[C@H]1C	none
COc1ccc2c3c(n(C)c2c1)[C@H](CO)N(C(=O)C1CCOCC1)CC31CCN(C(=O)c2ccncc2)CC1	none
C[C@@H]1CN([C@@H](C)CO)C(=O)c2c(c3ccccc3n2C)-c2ccccc2CO[C@@H]1CN(C)Cc1cccc(C(F)(F)F)c1	CD40 NFkB inh 62.4[25 µM]
C[C@H]1CN(C)C(=O)c2cccnc2O[C@H]1CN(C)C	none
O=C(c1ccccc1F)N1C[C@H]2[C@@H](c3ccccc31)[C@H](CO)N2C(=O)c1ccccc1	none
COc1cc2cc(C(=O)Nc3ccc4c(c3)OCCO4)[nH]c2cc1OC	CD40 NFkB inh 60.2
O=C(Cc1cccnc1)N1CC(=O)N2[C@H](C1)[C@@H](c1ccc(C#CC3CCCC3)cc1)[C@@H]2CO	none
CO[C@H](CN(C)C(=O)c1ccccc1F)[C@H](C)CN([C@H](C)CO)S(=O)(=O)c1ccccc1	none
NC(=O)c1ccccc1NS(=O)(=O)c1ccc(S(=O)(=O)N2CCCC2)cc1	none
CC(C)(C)[S@](=O)N1Cc2cc(C(=O)N3CCCCC3)nc(-c3cccc(C4=CCCC4)c3)c2[C@@H]1CCO	none
CCC(=O)N1C[C@H]2[C@@H](c3ccccc31)[C@@H](CO)N2C(=O)CC1CC1	none
COC(=O)c1ccc(CSc2nnc3c(Cl)cc(Cl)cn23)o1	CD40 NFkB inh 67.1
O=S(=O)(c1ccccc1)N1CCCCN2[C@@H](CO)[C@@H](c3ccc(-c4ccccc4F)cc3)[C@@H]2C1	none
CC(C)CN(C(=O)COC(=O)c1cnc(Cl)c(Cl)c1)c1c(N)n(Cc2ccccc2)c(=O)[nH]c1=O	none
C[C@@H]1COCn2nncc2CC[C@H](Cc2cccc(Cl)c2)C(=O)N1	none
CO[C@@H]1CN(C)C(=O)c2cc(NC(=O)C3CCOCC3)ccc2OC[C@@H](C)N(CC2CC2)C[C@@H]1C	none
CC1CC(C)C(=NNC(N)=O)C(C(O)CC2CCC(=O)NC2=O)C1 (configuration not stated)	CD40 NFkB inh 55.9
C[C@H]1CN(C)C(=O)Cc2ccccc2O[C@H]1CN(C)S(C)(=O)=O	none
Cc1cc(NC(c2cccnc2)c2ccc3cccnc3c2O)no1 (configuration not stated)	none
C[C@@H]1CN([C@@H](C)CO)C(=O)c2c(c3ccccc3n2C)-c2ccccc2CO[C@H]1CN(C)CC1CCCCC1	none
COc1cc2c(cc1OC)C(=O)N(C)CC2	none
O=S(=O)(Nc1nc2ccccc2[nH]1)c1ccccc1	none
CC(C)(C)OC(=O)CC(S(=O)(=O)c1ccccc1)S(=O)(=O)c1ccccc1	CD40 NFkB inh 67
O=C(C1CCCC1)N1C[C@@H]2N[C@H](C1)C2c1ccc(/C=C/c2ccccc2)cc1 (some centres not stated)	CD40 NFkB inh 49!
COc1ccc(C#Cc2ccc([C@H]3[C@@H](CO)N4CCCCN(C(=O)Nc5cccc(F)c5)C[C@H]34)cc2)cc1	none
N#Cc1c(-c2ccco2)cc(-c2cccnc2)nc1N	none
COCC#Cc1ccc([C@H]2[C@H]3CN(C(=O)C4CCCC4)CC(=O)N3[C@H]2CO)cc1	none
C[C@@H]1CN(C)C(=O)c2ccccc2O[C@H]1CN(C)C	none
